Only some compounds are listed: those with a hit (about 1.1% of all), similar ones and a draw of the others.
GRP78 ERSR act: induces the endoplasmic reticulum stress response in human glioma cells. U87-MG GRP78 promoter luciferase reporter, 16 h. Potency, µM, without a hit: top-dose activation, most hits filed as activators. hit rate 0.02% among 420,000; note: series mostly up to about 76 µM; % of control where 0% means no effect; nearly all actives have a fitted effect of over 35% in size
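Stably transfected U87-MG human glioma cells carrying a GRP78-based luminescent sensor were seeded at 1000 cells/well, pin-dosed with compounds and incubated 16 h. Luciferase reagent was then added, and end-point luminescence was read after 10 min at room temperature.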
Chronic BCR inh: inhibitors of chronic active B-cell receptor signaling | ABC-DLBCL IkBa-CBG/CBR reporter, luminescence ratio, 4 h | Potency, µM (titrated, usually from 46.1 µM), without a hit: top-dose activity change, negative = inhibition, hits mostly inhibitors | hit rate 0.05% among 340,000 | AID 493014; active = well fitted inhibition curve with a large enough effect in the signal ratio, with a control signal flat, not every such curve was filed as active; inconclusive = small, poorly fitted or top-dose-only effect, or effect the other way, or a change in a side signal; the % refers to the signal ratio;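 note: plate controls were basal doxycycline-induced cells for no effect and cells given 10 µM MG132 for full effect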
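TMD8 ABC-DLBCL cells carrying doxycycline-inducible green luciferase fused to IkappaBalpha plus unfused red luciferase were exposed to compounds (up to 46 uM) for 4 hrs at 37C. Activity came from the overlap-corrected green/red luminescence ratio.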
12-LOX inh: blocks human arachidonate 12S-lipoxygenase; Potency, µM (titrated, usually from 108 µM), inactives show top-dose activity change, negative = inhibition, hits mostly inhibitors; P18054; purified 12hLO, xylenol orange hydroperoxide absorbance; hit rate 1.1% among 580,000; note: % is set by controls: 0 for no effect and ±100 for the full control effect
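Hydroperoxide product was detected by ferrous iron/xylenol orange as the 573 to 405 nm absorbance ratio. Arachidonic acid at 40 uM (final) was turned over for 30 min at room temperature by 150 nM human 12hLO, pH 7.0 Hepes buffer, after 15 min compound preincubation.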
Apoferritin bind: binds horse apoferritin like a general anesthetic; Potency, µM (titrated, usually from 77.5 µM), for the others: top-dose activity change, negative = displacement, actives largely listed as inhibitors; apoferritin/1-aminoanthracene competitive binding, fluorescence; hit rate 0.074% among 350,000; note: % is set by controls: 0 for no effect and ±100 for the full control effect; nearly all actives have a fitted effect of over 20% in size
Target sequence (P02791 2-175 limits assumed): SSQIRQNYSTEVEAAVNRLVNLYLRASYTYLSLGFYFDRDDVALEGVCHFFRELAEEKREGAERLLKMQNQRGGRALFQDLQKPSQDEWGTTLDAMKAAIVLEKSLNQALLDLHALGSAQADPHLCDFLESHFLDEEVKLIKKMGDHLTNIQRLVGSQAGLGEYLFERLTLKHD
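10 uM apoferritin + 50% sat. 1-AMA, PBS; cpd 10 min RT; Ex380/Em535 endpoint; normalized to free probe vs complex; 4-param Hill fit; propofol titration as pos. ctrl.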
* marks the source's active call; other numbers are inactive results; ? = inconclusive; . = no result given; [ ] = remark or other dose. Unless noted, calls come from the whole dose curve; as a rule, active = well fitted curve in the direction sought with a large enough effect; inconclusive = small, poorly fitted or top-dose-only effect, or another doubt; inactive = no such curve, though single readings can be large; an effect the other way counts as inactive or inconclusive. Potency is the fitted concentration of half-maximal effect.

SMILES | GRP78 ERSR act | Chronic BCR inh | 12-LOX inh | Apoferritin bind
CN(C)C(=O)c1ccc(-c2nccc(-n3ccnc3)n2)cc1 | -5% | . | 22µM* | .
C/C(=N\NC(=S)NCc1ccccc1)c1ccco1 | 2% | 1% | ? | -18%
CCN(CC#CCC1(O)c2ccccc2-c2ccccc21)CCO | -5% | 10% | -26% | -11%
COc1cc(=O)n2c(c1C(=O)Nc1ccc(Br)cc1)CCCC2 | . | . | 7% | .
O=C(COC(=O)c1cc([N+](=O)[O-])ccc1Cl)c1cc2ccccc2o1 | . | . | 40µM* | .
NNc1cc(Cl)c(Cl)cc1Cl | . | . | 7.1µM* | .
CC(C)C(=O)NC(=S)Nc1ccc(NC(=O)c2cccc(Cl)c2)cc1 | . | . | 16µM* | .
Cc1[nH]n(-c2cccc3ccccc23)c(=O)c1/C=N/NC(=O)c1cccc([N+](=O)[O-])c1 | -2% | ? | 45µM* | -7%
COc1ccccc1NS(=O)(=O)c1ccc(N/N=C/c2ccccc2OCC(=O)O)c([N+](=O)[O-])c1 | -4% | 7% | ? | -24%
Cc1ccn2c(-c3n[nH]c(=S)n3C)c(C)nc2c1 | -2% | 3% | 45µM* | -1%
N#Cc1cc(Oc2cccc3cccnc23)c(-n2nnc3ccccc32)cc1C#N | -12% | 7.9µM* | ? | -15%
COc1ccc(CN2CCN(C/C=C/c3ccccc3)CC2)cc1OC | . | . | 0% | .
C/C(=N\NC(=O)Cc1ccc(Cl)c(Cl)c1)c1cccnc1 | -2% | 0% | 18% | ?
Cc1ccc2nc(CO[C@H]3CN(c4ccc(C#N)cn4)C[C@H]3F)[nH]c2c1 | . | . | 14µM* | .
CCCOc1cccc(C(=O)NC(=S)Nc2ccccc2)c1 | 4% | -1% | 16µM* | -12%
CCCCCSc1nc2c(c(=O)[nH]c(=O)n2C)n1Cc1ccccc1Cl | . | . | 7% | .
CC(C(=O)NC1C=CS(=O)(=O)C1)N1C(=O)/C(=C/c2ccc(Cl)cc2)SC1=S (configuration not stated) | 2% | ? | 40µM* | -37%
O=C(O)c1ccc(-c2ccc(Cl)cc2Cl)o1 | 5% | -2% | ? | -19%
COc1ccc(CC(=O)N(Cc2cccs2)C2CCS(=O)(=O)C2)cc1 (configuration not stated) | . | . | -19% | .
CC1(C)CC(=O)c2sc(NC(=O)CN3CCCCC3)nc2C1 | -1% | 0% | 32µM* | -18%
Cc1cc(/C=C/C(=O)c2ccc(F)cc2)cc(C)c1O | . | . | 45µM* | .
O=C(c1ccccn1)N1CCCC(n2cc(-c3nc(-c4ccccc4)no3)nn2)C1 (configuration not stated) | . | . | 22% | .
COc1ccc(Nc2nc(N3CCCCC3)c3ccccc3n2)cc1 | ? | 7% | 28µM* | -14%
CC[N+](CC)(CC)CCOc1ccc(/C=C\c2ccccc2)cc1 | -3% | . | 37% | .
O=c1c2ccccc2sn1-c1nccs1 | -9% | -6% | 1.6µM* | -12%
SMILES | GRP78 ERSR act | Chronic BCR inh | 12-LOX inh | Apoferritin bind
Cc1ccc(Cc2c(-c3ccc(C)cc3)nc3ccc(Br)cn23)cc1 | 2% | . | 10µM* | .
Nc1ccc(C2CCCc3nonc32)c2nonc12 (configuration not stated) | -3% | -17% | ? | 18µM*
CC(=O)Nc1ccc(S(=O)(=O)NC2C3(C)CCC(C3)C2(C)C)cc1 (configuration not stated) | -3% | 1% | 3.2µM* | -8%
CN(C(=S)NC(=O)C1CCCC1)c1ccccc1 | 0% | . | 20µM* | .
COc1ccc(C)cc1Nc1n[n+](-c2ccccc2)c(-c2c(OC)ccc3ccccc23)s1 | -4% | -18% | ? | .
Cc1ccc(Cc2ccc(C(=O)O)o2)cc1 | . | . | -34% | .
COc1ccc(C2=NN(c3nc(-c4ccccc4)c(CC(=O)O)s3)C(c3ccco3)C2)cc1 (configuration not stated) | -3% | -3% | 11µM* | 0%
CCCCN(CC)c1ccc(NS(=O)(=O)c2ccc(C(C)=O)cc2)cc1C(=O)O | . | . | -80% | .
CN=c1scc(-c2ccco2)n1/N=C/c1ccc(O)c(O)c1 | -1% | ? | 40µM* | -13%
Cc1cc(C)c(C(=O)Oc2c(C)cccc2C)c(C)c1 | . | . | 1% | .
CCC1(N2CCN(S(=O)(=O)c3ccc4c(c3)CCCC4)CC2)CCN(C(=O)NC)C1 (configuration not stated) | . | . | 32µM* | .
Cn1c(=O)[nH]c(=O)c2c1nc(N1CCN(Cc3ccc(Cl)cc3)CC1)n2CCCc1ccccc1 | . | . | -15% | .
O=C1CC(c2cccc(Cl)c2)CC2=C1C=Nc1ccccc1N2 (configuration not stated) | . | . | -11% | .
COc1ccc(C2=CC(c3c(F)cccc3Cl)n3nnnc3N2)cc1 (configuration not stated) | . | . | 40µM* | .
CCOc1ccc(CSCCNC(=S)Nc2ccc(OC)cc2)cc1 | 1% | -12% | 45µM* | 4%
COc1ccccc1OC(C)C(=O)Nc1ccc2c(c1)n(C)c(=O)n2C (configuration not stated) | -1% | -10% | 18% | -8%
COc1ccccc1/C=C/c1nc(C#N)c(NCCCn2ccnc2)o1 | . | . | 16% | .
Cc1cccc(NCc2ccc([N+](=O)[O-])s2)c1 | -2% | -5% | ? | 16µM*
CCCn1c(Cn2ccnc2C)nc2cc(NC(=O)c3ccccc3OC)ccc21 | . | . | 11% | .
N=C(N)SCc1cccc(F)c1 | . | . | -1% | .
Cc1ccc(NC(=S)NC(NC(=O)c2ccccc2C)C(Cl)(Cl)Cl)c(C)c1 (configuration not stated) | -3% | ? | 35µM* | ?
O=C1NCCN1C(=O)C12CC3CC(CC(C3)C1)C2 | -8% | ? | 16% | 14µM*
Cc1ccc(Cc2c(-c3ccc(Cl)cc3)nc3ccc(Br)cn23)cc1 | 5% | . | ? | .
O=C(O)c1ccc(N/N=C/c2cn(Cc3ccc(F)cc3)c3ccccc23)cc1 | -5% | ? | ? | -2%
CNC(=O)C1(N2CCC[C@H]2C(=O)NCCOC)CCOCC1 | . | . | 10µM* | .
CC(NC(=O)c1cc(-c2cccs2)nc2ccccc12)C(C)(C)C (configuration not stated) | . | . | -38% | .
